Pf Dd2 growth: inhibitors of Plasmodium falciparum Dd2 growth; P. falciparum Dd2 growth, SYBR Green, 72 h; Potency, µM (highest dose often 28.9 µM), for the others: at the top dose activity, negative = inhibition, hits mostly inhibitors; 120,000 compounds, 4.3% hits; AID 1347417; active means well fitted inhibition curve with a large enough effect;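 further: plate controls were DMSO vehicle for no effect and reference drug for full effect; nearly all actives have a fitted effect of over 65% in size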
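Infected erythrocytes (Dd2, 0.3% parasitemia, 2.5% hematocrit final) are added to compound in RPMI-1640/Albumax II medium, grown 72 h at 37C in low oxygen, then lysed with saponin/Triton-X containing SYBR Green and read by fluorescence.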
* = called active by the depositor; i = inactive; [ ] = another dose, or the depositor's remark. The full list was thinned out, with hits kept by preference. Potency means the concentration at half of the fitted maximal effect.

SMILES	Pf Dd2 growth
CC(=O)c1ccc(NC(=O)c2cc(C)nn2-c2ccccc2)cc1	i
COc1ccc2nc3n(c2c1)[C@@H](CNCc1ccccc1)COC3	7.1µM*
COc1ccc(C(C)NC(=O)COc2ccc(NC(=O)C3CC3)cn2)cc1 (stereo not given)	i
NC(=O)NCC(=O)N1CCC2(CCCN(CCCc3ccccc3)C2)C1 (stereo not given)	6%
COc1ccc(C(=O)N2CCCC3(C2)C(=NC2CCCCC2)NC(=O)N3c2cccc(OC)c2)cc1 (stereo not given)	8%
COc1ccc(Cn2c(C(=O)O)c(CNCCc3ccco3)c3ccc(C)cc32)cc1	-11%
COCc1noc([C@@H]2CN(Cc3cccc(F)c3)C[C@H]2COC)n1	17%
CCN(C(=O)Cc1nc(-c2ccc(OC)cc2)no1)c1cccc(Cl)c1	-29%
FC(F)(F)c1cccc(C2=NOC3(CCCN(Cc4cccs4)C3)C2)c1 (stereo not given)	-18%
O=C1CCC2(CCCO2)CCN1Cc1cccc(F)c1 (stereo not given)	10%
Clc1cccc(Nc2cnc3ccc(N4CCOCC4)nn23)c1	-9%[44.1 µM]
Cc1cn2nc(C(=O)NC3CCCC3)cc2c(N2CCCC2)n1	i
COc1ccc(C(=O)Nc2cc3c(cc2C(=O)c2ccccc2Cl)OCCO3)cc1	23%
Cc1ncoc1C(=O)N1CCCN(S(=O)(=O)c2ccccc2)CCC(=O)NCC1	-2%
CCOc1ccc(NC(=O)Cn2cc(C(=O)c3ccc(C)cc3)c(=O)c3cc4c(cc32)OCO4)cc1	-9%
Cc1cc(=O)n(CC(=O)Nc2cccc(Cl)c2C)c(N2CCOCC2)n1	1%
CCN1C(=O)c2ccccc2S(=O)c2ccc(C(=O)NCc3ccc(C)cc3)cc21 (stereo not given)	-24%
O=C(Cn1c(-c2cccs2)cc2ccccc21)NCCCN1CCN(c2cccc(Cl)c2)CC1	11µM*
CN1CC2(CCCN(Cc3cc4ccccc4o3)C2)OC1=O (stereo not given)	9%
COc1ccc(CCNC(=O)c2ccc(-n3c(C)cc4c3CCC(C)C4)cc2)cc1OC (stereo not given)	161%[5.79 µM]
CNC(=O)[C@@H]1CN(C(=O)COc2ccc(Cl)cc2)C[C@H]1COC	-9%
COCC(=O)N1CCCC(C(=O)NCc2ccccc2OC)CCNC(=O)CC1 (stereo not given)	i
Cc1ccccc1-c1nc(Cn2ccnc2C(C)C)c(C)o1	11µM*
O=C(NCCc1ccccc1)c1ccc(CSc2nc3ccncc3n2Cc2ccccc2)cc1	8.9µM*
CN1CCN(C(=O)[C@@H]2CCC[C@@H](NC(=O)c3ccc4c(c3)OCO4)CN(C)C(=O)C2)CC1	-4%
SMILES	Pf Dd2 growth
CN1CCC(N[C@@H]2CO[C@H](CNC(=O)C3CCCC3)[C@H]2O)CC1	3%[44.1 µM]
CC1=C[C@@H](CNC(=O)Cn2cnnn2)[C@H](C(C)C)C[C@H]1Cc1nc2ccc(C)cc2[nH]1	i
C#CCN(C)C(=O)[C@@H](C)C1CC[C@@]2(C)Cc3sc(NC)nc3[C@@H](C)[C@@H]2[C@H]1O (stereo not given in full)	i
Cc1cn2nc(C(=O)NCc3cc(F)cc(F)c3)cc2c(=O)[nH]1	10%
c1csc(-c2nc3nccc(-c4ccncc4)n3n2)c1	-13%
CCCC(=O)N1Cc2ccccc2CC2(CCCCN2CC)C1 (stereo not given)	10µM*
N#CC1=C(N)N(c2cccc(Cl)c2)C2=C(C(=O)CCC2)C1c1cc(CN2CCOCC2)cs1 (stereo not given)	10µM*
COCCN1CCCN(C(=O)C2CCCCC2)c2ccccc21	i
Cc1ccc(-c2ccc(C=O)cc2)cc1Cl	8%[44.1 µM]
CCn1cc(C(=O)N2CCN(c3ccccc3F)CC2)c(=O)c2cc(S(=O)(=O)N(C)C)ccc21	39%
O=C1NCCCCCCN(Cc2ccncc2)[C@@H]2CN(S(=O)(=O)c3cccnc3)CC[C@H]12	-15%
Cc1cc(Cl)ccc1S(=O)(=O)N1CCN(C2CCN(CCC(C)C)C2=O)CC1 (stereo not given)	-28%
CCn1ncc(N2CCCC(CC(=O)NCc3cccc(Cl)c3)C2)cc1=O (stereo not given)	-24%
C=Cc1ccc(CSc2nc(-c3ccccc3C)nc3c2Cc2c(CO)cnc(C)c2O3)cc1	5.6µM*
CCc1cc(N2CCC3(CCCN(C)C3=O)C2)nc(N2CCCC2)n1 (stereo not given)	-29%
CCOC(=O)c1ccccc1NC(=O)NC(C)c1c(-n2cccc2)sc(C)c1C (stereo not given)	11µM*
CCOC(=O)C1(Cc2ccccc2F)CCCN(C(=O)c2ccc(-n3ccnc3)cc2)C1 (stereo not given)	i
COc1ccc(-n2nc(C(=O)Nc3cccc(C)n3)c3c4ccccc4n(C)c3c2=O)cc1	i
Cc1ccccc1Cn1c(CCCNC(=O)C2CCCCC2)nc2ccccc21	i
O=C(Nc1cccc(-c2ccc(F)cc2)c1)C1CCCN1C(=O)c1ccncc1 (stereo not given)	-9%
